Hits are enriched below; roughly 9% of the tested compounds scored in any of these assays.
Luc counter – blocks Kinase-Glo luciferase, a counter-screen artifact | Kinase-Glo luciferase, ATP luminescence, 8 min | Potency, µM (series often up to 38.3 µM), inactives show at the top dose activity change, negative = inhibition, usual class: inhibitors | actives 0.28% (n = 200,000); further: nearly all actives have a fitted effect of over 60% in size
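Compounds were added to a substrate mix at pH 7.2 (50 mM imidazole, 10 uM ATP, within the enzyme's linear range), followed by Kinase-Glo detection reagent; luminescence was measured after 8 minutes at ambient temperature.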
HPGD block – HPGD (human) dehydrogenase inhibition; P15428; purified HPGD, NADH fluorescence kinetic, PGE2 substrate; Potency, µM, without a hit: at the top dose activity change, negative = inhibition, hits mostly inhibitors; actives 4.3% (n = 150,000); AID 894; active means well fitted inhibition curve with a large enough effect, not every such curve was filed as active; inconclusive means small, poorly fitted or top-dose-only effect, or another doubt; inactive means no such curve, though single readings can be large or run the other way
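20 nM HPGD preincubated 15 min at room temperature with compound in 50 mM Tris-HCl pH 8, 0.01% Tween 20. Started with 1 mM NAD+ and 30 uM prostaglandin E2; NADH fluorescence (360/450 nm) read 5 times over 30-s intervals, last minus first.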
ALDH1A1 inh – blocks purified human ALDH1A1 activity; actives 7.3% (n = 220,000); Purified ALDH1A1, NADH fluorescence, propionaldehyde substrate; Potency, µM (series often up to 75.3 µM), without a hit: at the highest dose activity, negative = inhibition, usual class: inhibitors; P00352; active means well fitted inhibition curve with a large enough effect, not every such curve was filed as active; inconclusive means small, poorly fitted or top-dose-only effect, or another doubt; inactive means no such curve, though single readings can be large or run the other way;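 further: plate controls were no enzyme wells and a reference inhibitor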
Target sequence (P00352 whole entry, looked up): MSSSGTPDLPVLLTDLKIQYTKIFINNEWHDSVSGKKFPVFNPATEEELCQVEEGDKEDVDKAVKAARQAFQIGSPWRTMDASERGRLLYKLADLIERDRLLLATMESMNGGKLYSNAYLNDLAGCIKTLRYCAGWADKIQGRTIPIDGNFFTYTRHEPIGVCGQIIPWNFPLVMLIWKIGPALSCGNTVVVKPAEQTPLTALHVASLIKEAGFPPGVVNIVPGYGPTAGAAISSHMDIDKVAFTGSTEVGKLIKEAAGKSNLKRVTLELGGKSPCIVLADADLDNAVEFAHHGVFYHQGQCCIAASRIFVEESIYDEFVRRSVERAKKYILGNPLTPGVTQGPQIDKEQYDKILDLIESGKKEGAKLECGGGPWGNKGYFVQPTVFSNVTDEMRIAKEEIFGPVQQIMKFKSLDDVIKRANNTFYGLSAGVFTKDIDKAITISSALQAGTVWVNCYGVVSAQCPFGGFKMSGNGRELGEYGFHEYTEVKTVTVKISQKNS
LMNA splice mod – LMNA splicing modulation. HeLa LMNA splicing GFP/RFP minigene ratio, 48 h. Potency, µM (titrated, usually from 46.1 µM), for the others: top-dose ratio change, negative = inhibition, usual class: inhibitors. actives 0.01% (n = 200,000). AID 1487; active means well fitted inhibition curve with a large enough effect in the signal ratio, with a control signal flat, not every such curve was filed as active; inconclusive means small, poorly fitted or top-dose-only effect, or effect the other way, or a change in a side signal; the % refers to the signal ratio
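S3 HeLa cells stably expressing lamin A-EGFP splicing minigene plus DsRed2, 600 cells/well, 48 h compound exposure at 37C. Laser-scanning cytometry; analysed as GFP (500-530 nm)/RFP (575-640 nm) total intensity ratio; 0.5% DMSO vehicle.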
IMPase Li inh – IMPase inhibition in cells with lithium potentiation | CHO-M1 cells, IP1 TR-FRET (IP-One), carbachol + lithium | Potency, µM (titrated, usually from 59.4 µM), without a hit: at the highest dose activity, negative = IMPase inhibition, hits mostly inhibitors | actives 0.35% (n = 210,000);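 further: IP1 builds up when IMPase is blocked and the TR-FRET signal falls; plate controls were basal vehicle for no effect and high inhibitor control for full effect; nearly all actives have a fitted effect of over 50% in size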
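Test compounds were applied to CHO-M1 cells previously cultured for 16–30 h at 2000 per well. A small lithium amount accompanied them; after 30 min at 37C, IP1 was quantified by TR-FRET.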
Numbers without * were called inactive; ? = inconclusive; nt = no result shown; [ ] = another dose, or the depositor's remark. Unless noted, the call rests on the fitted dose curve; in most records, active means well fitted curve in the direction sought with a large enough effect; inconclusive means small, poorly fitted or top-dose-only effect, or another doubt; inactive means no such curve, though single readings can be large; an effect the other way counts as inactive or inconclusive. Unless noted, on the % scale 0 is the no-effect control and ±100 the full control effect; potency means the concentration at half of the fitted maximal effect.

SMILES	Luc counter	HPGD block	ALDH1A1 inh	LMNA splice mod	IMPase Li inh
Cc1ccccc1COc1ccc(/C(O)=C2/C(=O)C(=O)N(CCCn3ccnc3)C2c2ccco2)cc1 (centres undefined)	-3%	-27%	11µM*	6%	?
CCCCCn1cnc2c(sc3nc4c(cc32)CSC(C)(C)C4)c1=O	-5%	?	2.8µM*	-10%	-6%
CCOC(=O)c1c(C)oc2nc(C)nc(NCC3CCN(Cc4ccc(F)cc4)CC3)c12	nt	nt	nt	-17%[46 µM]	nt
N/C(=N\OC(=O)/C=C/c1ccccc1)c1ccccn1	11µM*	nt	2%	-2%[46 µM]	3%
Brc1ccc(-c2nnc(-c3ccccc3)c(N3CCSCC3)n2)cc1	0%	-17%	-6%	-3%	7%[38.3 µM]
COc1ccc(CCNC(=O)CCCn2nc(C)c([N+](=O)[O-])c2C)cc1OC	2%	nt	-6%	?	-9%
COC(=O)c1ccc(N)c(N=CC2=C(O)CC(C)(C)CC2=O)c1	0%	-22%	20µM*	1%	0%
O=C(NC1CSC/C1=N\O)c1ccccc1 (centres undefined)	-2%	-11%	22µM*	5%	8%[38.3 µM]
CC(=O)N1CCN(c2nnnn2-c2ccccc2)CC1	-1%	3%	-1%	-2%	17%[38.3 µM]
Fc1ccc(CSc2nnc(-c3cnccn3)n2Cc2ccco2)cc1	1%	-4%	5%	-1%	27%[38.3 µM]
Cc1cc(C#N)c(C)n1-c1cc(S(=O)(=O)N2CCOCC2)ccc1N1CCCC1	2%	7.9µM*	4.5µM*	19%	-1%[38.3 µM]
CC1=C(C(=O)Nc2ccccc2)C(c2cccnc2)n2ncnc2N1 (centres undefined)	0%	nt	-2%	13%[46 µM]	6%
COc1ccc(CNC(=S)N/N=C/c2ccc(OC)c(OC)c2)cc1	-6%	22µM*	?	?	-1%[38.3 µM]
Cc1cccc(C(=O)NC(C(=O)Nc2ccccc2N2CCOCC2)C(C)C)c1 (centres undefined)	-1%	nt	2%	-22%[46 µM]	1%
CCCOC(=O)CSC1=C(C#N)C(c2ccccc2Cl)CC(=O)N1 (centres undefined)	0%	-4%	?	?	1%[38.3 µM]
CC(NC(=O)c1ccc(OC2CCN(Cc3ccccn3)CC2)cc1)c1ccccc1 (centres undefined)	-4%	nt	?	?	21%
c1ccc(Nc2cc(-c3ccccc3)nc3ncnn23)cc1	-3%	-26%	?	5%	6%[38.3 µM]
CCOc1ccc(S(=O)(=O)NCCC(=O)OCC(=O)c2ccc[nH]2)cc1	0%	nt	4%	-2%[46 µM]	-6%
Cc1nc(SCC(=O)N2CCN(c3ccccc3)CC2)c2oc3ccccc3c2n1	5%	?	40µM*	?	5%[38.3 µM]
CCn1c(SCc2ccccc2)nnc1C1CCN(S(=O)(=O)c2ccc(OC)cc2)CC1	3%	-12%	5µM*	-1%	26%[38.3 µM]
O=C(CSc1nnc(-c2c[nH]c3ccccc23)o1)c1ccc(-c2ccccc2)cc1	11%	-29%	25%	-7%	-8%
CCN(CC(=O)Nc1cc(C)nn1-c1nc(C)cc(C)n1)Cc1ccccc1	-1%	0%	20µM*	-18%	4%[38.3 µM]
CC1=C(/C=C/C(C)=C/C=C/C(C)=C/C=O)C(C)(C)CCC1	nt	-13%	22µM*	nt	-2%
Cc1[nH][nH]c(=O)c1C(c1ccc(-c2ccc(C(=O)O)cc2)o1)c1c(C)[nH][nH]c1=O	?	nt	?	22%[46 µM]	31%
CCNC(=O)Nc1ccc(-n2nc(C)c(C(=O)OCC)c2C)nc1	-7%	nt	1%	12%[46 µM]	-6%
SMILES	Luc counter	HPGD block	ALDH1A1 inh	LMNA splice mod	IMPase Li inh
Cc1c(NC(=O)COC(=O)c2ccc(F)c(S(=O)(=O)N3CCOCC3)c2)c(=O)n(-c2ccccc2)n1C	0%	nt	10%	-19%[46 µM]	5%
COc1ccc(NC(=O)c2sc(=S)[nH]c2N)cc1	-1%	28µM*	10µM*	10%	47%[38.3 µM]
O=C(Cn1nnc(-c2ccccc2-n2cnnn2)n1)NCc1ccccc1	-6%	-16%	10µM*	-5%	14%[38.3 µM]
O=C(CCSc1ccccc1)OCn1nnc2ccccc2c1=O	0%	nt	-9%	nt	-1%
Cc1cc(C)c(S(=O)(=O)NCC2CCC(C(=O)NCCCN3CCOCC3)CC2)c(C)c1 (centres undefined)	13%	-1%	5%	2%	6%[38.3 µM]
CC1CC2=C(NC(=S)NC2c2ccc(F)cc2)/C(=C/c2ccc(F)cc2)C1 (centres undefined)	0%	-28%	3.5µM*	5%	-14%[38.3 µM]
CCOC(=O)c1c(N)sn(-c2ccccc2C)c1=S	11%	11µM*	3.5µM*	-2%	-1%[38.3 µM]
